SENP6 block: inhibitors of human SENP6 protease; Q9GZR1; Recombinant SENP6 catalytic domain, aminoluciferin luminescence; inhibition, % at 10 µM; 1.8% of 330,000 active;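 active = inhibition above about 50% at the single tested dose, limit read from the data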;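 also: plate controls were DMSO wells with enzyme for no effect and DMSO wells lacking enzyme for full effect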
Target sequence (Q9GZR1 628-1112 limits assumed): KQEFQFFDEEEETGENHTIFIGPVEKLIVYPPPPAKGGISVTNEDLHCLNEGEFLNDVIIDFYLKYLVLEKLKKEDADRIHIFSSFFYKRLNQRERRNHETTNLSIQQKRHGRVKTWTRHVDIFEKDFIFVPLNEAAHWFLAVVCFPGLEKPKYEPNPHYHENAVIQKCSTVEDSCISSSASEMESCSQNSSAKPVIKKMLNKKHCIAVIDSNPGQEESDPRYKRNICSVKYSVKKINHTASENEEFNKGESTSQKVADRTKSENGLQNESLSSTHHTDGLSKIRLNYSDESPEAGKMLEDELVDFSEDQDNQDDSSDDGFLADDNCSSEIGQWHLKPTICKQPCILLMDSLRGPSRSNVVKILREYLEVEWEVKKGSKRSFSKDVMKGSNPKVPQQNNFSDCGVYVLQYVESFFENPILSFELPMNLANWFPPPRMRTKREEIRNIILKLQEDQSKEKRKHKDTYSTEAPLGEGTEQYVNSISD
SENP8 block-1: inhibitors of human SENP8 protease; Q96LD8; recombinant SENP8, Nedd8 substrate fluorescence; AID 602440; 0.64% of 360,000 active; inhibition, % at 20 µM; in the data active = inhibition mostly above about 40%, no sharp cut-off; inactive = mostly below about 27%
SENP8 block-2: inhibitors of human SENP8 protease; Q96LD8; purified SENP8, Z-RLRGG-aminoluciferin cleavage, luminescence; 1.2% of 330,000 active; inhibition, % at 10 µM; in the data active = inhibition above about 50%
TRAIL sens C8: caspase-8 TRAIL sensitization | NB7+C8 cells + TRAIL, ATPlite viability luminescence | inhibition (viability loss, TRAIL sensitization), % at 10 µM | 1% of 360,000 active;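 active = compounds causing at least 50% loss of cell viability in the single-dose screen, relative to plate controls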
SENP7 block: inhibitors of human SENP7 protease; inhibition, % at 5 µM; Q9BQF6; 1.5% of 330,000 active; recombinant SENP7, Z-RLRGG-aminoluciferin luminescence, 40 min;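 active = inhibition above about 50% at the single test dose, limit read from the data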;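 also: plate controls were DMSO with enzyme for no effect and no enzyme buffer wells for full effect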
PPC-1+TRAIL kill: kills PPC-1 cancer cells in the presence of TRAIL; PPC-1 cells + TRAIL, ATPLite viability luminescence; cell killing (% activity), % at 4 µM or 5 µM; 0.41% of 220,000 active;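 active = cell killing above 50% in the first pass at 4 µM, then a duplicate retest at 5 µM averaging 50% or more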;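 also: plate controls were cells with TRAIL plus DMSO for no effect and medium-only wells lacking cells for full effect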
Numbers without * were called inactive; ! = repeats disagree. Hits are enriched below; roughly 3% of the tested compounds scored in any of these assays.

CC(=O)c1sc(NC(=O)c2ccc(C(C)(C)C)cc2)nc1C was read as SENP6 block -15, SENP8 block-1 -32, SENP8 block-2 -19, TRAIL sens C8 55*, SENP7 block -1 and PPC-1+TRAIL kill 27.
Screening CC(C)(C)OC(=O)NCCCC[C@H](NC(=O)c1nc[nH]c1C(=O)NC(c1ccccc1)c1ccccc1)C(=O)OC(C)(C)C returned SENP6 block -14, SENP8 block-1 11, SENP8 block-2 -8, TRAIL sens C8 53*, SENP7 block -12 and PPC-1+TRAIL kill 5.
`Cc1onc(-c2ccccc2Cl)c1C(=O)O/N=C(\N)c1cccc([N+](=O)[O-])c1` gave SENP8 block-1 14 and TRAIL sens C8 88*.
Screening Cc1cc(F)ccc1Oc1cc(NN2CCCCC2)c([N+](=O)[O-])cc1[N+](=O)[O-] returned SENP6 block -18, SENP8 block-1 31, SENP8 block-2 -13, TRAIL sens C8 -4 and SENP7 block -15.
`CCOc1ccc(N2C(=O)CSC2=S)cc1` gave SENP6 block 17, SENP8 block-1 6, SENP8 block-2 3, TRAIL sens C8 -6 and SENP7 block 9.
Screening COc1ccc(SCC(=O)Nc2ccccc2Cl)cc1 returned SENP6 block -2, SENP8 block-1 8, SENP8 block-2 -4, TRAIL sens C8 -6, SENP7 block -7 and PPC-1+TRAIL kill 36.
`CCCCCCOC(=O)Nc1ccc(S(=O)(=O)Nc2cccc([N+](=O)[O-])c2)cc1` gave SENP6 block 52*, SENP8 block-1 5, SENP8 block-2 -7, TRAIL sens C8 -15, SENP7 block -8 and PPC-1+TRAIL kill 3.
`Cc1ccc(C(=O)c2ccc(C)cc2)cc1` gave SENP6 block -25, SENP8 block-1 12, SENP8 block-2 -11, TRAIL sens C8 -6, SENP7 block 8 and PPC-1+TRAIL kill 19.
CC(=O)NC(c1ccc(C)cc1)c1cc([N+](=O)[O-])c2cccnc2c1O (stereo not given) was read as SENP6 block 17, SENP8 block-1 42*, SENP8 block-2 6, TRAIL sens C8 41, SENP7 block 8 and PPC-1+TRAIL kill 0.
`CN1CCN(c2ccc(NC(=O)N3CCc4ccccc43)cc2)CC1` gave SENP6 block -20, SENP8 block-1 12, SENP8 block-2 -5, TRAIL sens C8 61* and SENP7 block 1.
`Cc1ccc(C(C)NC(=O)c2ccc3c(c2)OCO3)cc1C` (stereo not given) gave SENP6 block 5, SENP8 block-1 6, SENP8 block-2 2, TRAIL sens C8 -2 and SENP7 block 2.
CN(NC(=O)c1cccc(Cl)c1)c1nc(-c2ccccc2)nnc1C(F)(F)F was read as SENP6 block -17, SENP8 block-1 29, SENP8 block-2 -7, TRAIL sens C8 53*, SENP7 block -9 and PPC-1+TRAIL kill 7.
`CCCc1ccc(-c2cc(C(=O)N3CCN(c4ccccn4)CC3)c3ccccc3n2)cc1` gave SENP6 block 2, SENP8 block-1 0, SENP8 block-2 -3, TRAIL sens C8 91* and SENP7 block -1.
Screening Cc1ccc(/C=N/NC(=O)c2ccncc2)cc1 returned SENP6 block -19, SENP8 block-1 26, SENP8 block-2 -12, TRAIL sens C8 0 and SENP7 block -14.
For CC1OC(CC(=O)O)CC2=C1C(=O)c1c(O)cccc1C2=O (stereo not given) the results were SENP8 block-1 89* and TRAIL sens C8 92*.
For O=C(CN(C(=O)c1ccccc1Cl)N1C(=O)C2C3C=CC(C3)C2C1=O)c1cccs1 (stereo not given) the results were SENP6 block -10, SENP8 block-1 24, SENP8 block-2 -4, TRAIL sens C8 15, SENP7 block 0 and PPC-1+TRAIL kill 6.
For COc1ccc(C(=O)N2CCN(CCCc3ccccc3)CC2)cc1OC the results were SENP6 block 11, SENP8 block-1 -6, SENP8 block-2 10, TRAIL sens C8 3 and SENP7 block 5.
Screening C/C(=N\NC(=O)c1ccccc1F)c1cccc(NC(=O)c2ccc(C)cc2)c1 returned SENP6 block -5, SENP8 block-1 12, SENP8 block-2 0, TRAIL sens C8 59* and SENP7 block 2.
Screening Cc1ccc(-c2ccccc2NC(=O)CCl)o1 returned SENP6 block -22, SENP8 block-1 -36, SENP8 block-2 -12, TRAIL sens C8 48*, SENP7 block 10 and PPC-1+TRAIL kill 0.
`COc1ccc(O)c(/C=N/Nc2nc(Nc3ccccc3)nc(-n3nc(C)cc3C)n2)c1` gave SENP6 block -8, SENP8 block-1 -132, SENP8 block-2 -10, TRAIL sens C8 55*, SENP7 block -3 and PPC-1+TRAIL kill -7.
COC(=O)C1(C)CCCC2(C)C3CCC(C(C)C)C(CO)C3C(CO)CC12 (stereo not given) was read as SENP8 block-1 15 and TRAIL sens C8 8.
`COc1cccc(-c2noc(-c3ccc(Br)o3)n2)c1` gave SENP6 block 2, SENP8 block-1 13, SENP8 block-2 57*, TRAIL sens C8 16, SENP7 block 73* and PPC-1+TRAIL kill 20.
Screening Oc1cccc(Nc2ncnc3ccccc23)c1 returned SENP6 block 3, SENP8 block-1 -5, SENP8 block-2 -1, TRAIL sens C8 5, SENP7 block 11 and PPC-1+TRAIL kill -17.
Screening O=C1Nc2c(Cl)cc(Cl)cc2C1=O returned SENP8 block-1 22 and TRAIL sens C8 -7.
For O=C(NC1=NCCS1)c1cccs1 the results were SENP6 block -10, SENP8 block-1 15, SENP8 block-2 1, TRAIL sens C8 45*, SENP7 block 7 and PPC-1+TRAIL kill 0.
O/N=C(\c1ccc(Cl)cc1Cl)c1ncc(C(F)(F)F)cc1Cl was read as SENP6 block -11, SENP8 block-1 27, SENP8 block-2 -8, TRAIL sens C8 -1, SENP7 block 1 and PPC-1+TRAIL kill -9.
Screening CCOC(=O)[C@H]1[C@H]2COc3cc(OC)ccc3[C@@H]2N2C(=O)[C@@H](CO)NC(=O)[C@@]12C returned SENP6 block -5, SENP8 block-2 3 and SENP7 block 2.
Screening COc1cc(SC)ccc1C(=O)Nc1nc2ccccc2[nH]1 returned SENP6 block 97*, SENP8 block-1 -278, SENP8 block-2 96*, TRAIL sens C8 96* and SENP7 block 101*.
`Nc1nonc1C(=O)N/N=C/c1ccc(-c2cccc(C(=O)O)c2)o1` gave SENP6 block 58*, SENP8 block-2 27, SENP7 block 3 and PPC-1+TRAIL kill 15.
Screening Cc1ccccc1OCC(=O)Nc1ccccc1C(=O)NC1CC1 returned SENP6 block -10, SENP8 block-1 -8, SENP8 block-2 -4, TRAIL sens C8 -2 and SENP7 block 4.

Screening results: PubChem, Sanford-Burnham Center for Chemical Genomics
